Shown is part of a subset that was picked to be rich in hits.
ROC1-CUL1 inh: blocks human RBX1-Cullin-1 di-ubiquitin formation. in vitro K48 di-Ub FRET, acceptor:donor ratio, 45 min. inhibition, % at 10 µM. P62877+Q13616. 140,000 compounds, 0.6% hits; in the data active = inhibition above about 25%
Target sequence (P62877 whole entry, looked up): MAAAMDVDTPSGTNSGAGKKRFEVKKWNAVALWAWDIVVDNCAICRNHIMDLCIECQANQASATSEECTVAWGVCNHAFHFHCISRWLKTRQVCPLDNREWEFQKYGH
Target sequence (Q13616 whole entry, looked up): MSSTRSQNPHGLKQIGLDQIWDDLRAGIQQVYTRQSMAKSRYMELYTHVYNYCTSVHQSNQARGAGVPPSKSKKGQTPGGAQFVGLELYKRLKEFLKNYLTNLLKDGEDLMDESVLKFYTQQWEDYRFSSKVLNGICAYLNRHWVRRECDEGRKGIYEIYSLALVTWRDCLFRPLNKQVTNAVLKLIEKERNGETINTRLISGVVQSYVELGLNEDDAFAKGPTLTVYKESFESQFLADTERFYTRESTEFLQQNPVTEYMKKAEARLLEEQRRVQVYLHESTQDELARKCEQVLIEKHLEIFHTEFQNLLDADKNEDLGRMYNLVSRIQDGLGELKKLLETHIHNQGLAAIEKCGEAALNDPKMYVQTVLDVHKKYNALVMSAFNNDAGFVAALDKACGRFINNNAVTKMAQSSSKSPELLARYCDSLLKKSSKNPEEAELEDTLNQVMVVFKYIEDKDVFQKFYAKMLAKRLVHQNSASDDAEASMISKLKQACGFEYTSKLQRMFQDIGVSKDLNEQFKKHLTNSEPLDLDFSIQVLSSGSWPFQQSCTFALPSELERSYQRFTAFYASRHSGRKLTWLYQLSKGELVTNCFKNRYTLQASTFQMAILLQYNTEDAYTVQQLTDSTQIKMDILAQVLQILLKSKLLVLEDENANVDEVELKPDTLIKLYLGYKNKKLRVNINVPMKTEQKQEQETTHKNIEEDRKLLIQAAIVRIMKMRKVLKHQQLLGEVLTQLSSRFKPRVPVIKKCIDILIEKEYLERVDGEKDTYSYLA
An asterisk follows results filed as active.

SMILES	ROC1-CUL1 inh
Cc1ccc(NC(=O)NCc2cccn2Cc2ccccc2)cc1F	-3
O=C1c2ccccc2COC12OCc1ccccc12 (configuration not stated)	-8
CCOCC(=O)Nc1ccccc1OC	1
O=C(NCCc1ccc(F)cc1)C(=O)NCC(c1ccco1)S(=O)(=O)c1ccccc1 (configuration not stated)	3
CCOc1ccccc1C1C(C(N)=O)C(C)=Nc2nc(-c3ccccc3Cl)nn21 (configuration not stated)	1
Cc1cccc(CNCc2cccnc2Oc2cccc(C(F)(F)F)c2)n1	4
CC(=O)Oc1ccc(-n2c(C)cc(/C=C3\C(=O)N(c4ccccc4)N=C3C)c2C)cc1	4
CCOc1ccc(N=C2S/C(=C\c3cc(Cl)c(OCC(=O)O)c(OC)c3)C(=O)N2CC)cc1	94*
COCCN1CCCC2(CCN(Cc3cnn(C)c3)C2)C1 (configuration not stated)	2
Cc1ccc(NS(=O)(=O)c2c(C(=O)N3CCCCCC3)c(C)n(C)c2C)cc1F	6
O=C(O)c1cc(Nc2c([N+](=O)[O-])cc3c4c(cccc24)C(=O)OC3=O)ccc1O	27*
Nc1c(C(=O)Nc2cccc(Br)c2)sc2nc3c(cc12)CCCCCC3	-1
Cc1ccc(C(=O)OCC(=O)Nc2ccccc2N2CCOCC2)cc1	6
O=C1c2ccccc2C(=O)C(Cl)(Cl)C1(Cl)Cl	-8
O=C(NC1CCC1)c1coc(COc2ccc3c(c2)OCO3)n1	-9
CCOc1cc(C2C(C(=O)c3cc4ccccc4o3)C(=O)C(=O)N2c2nnc(SCc3ccccc3Cl)s2)ccc1O (configuration not stated)	33*
Nn1c(SCC(=O)c2ccccc2)nc2sc(-c3ccccc3)cc2c1=O	-6
CCOc1ccc2c(c1)c(=O)c(S(=O)(=O)c1ccc(C)cc1)cn2Cc1ccccc1Cl	-4
Brc1ccc(-c2nnn(CN3CCCCC3)n2)cc1	-2
CC(c1ccccc1)N1C(=O)c2ccc(C(=O)Nc3ccc(Br)cc3C(=O)O)cc2C1=O (configuration not stated)	39*
O=C(Cc1ccc2c(c1)OCO2)N1CCOc2ccc(CN3CCN(c4ccccc4)CC3)cc2C1	4
CC(=O)C(C(C)=O)C1=C(Cl)C(=O)C(=O)c2c(C(=O)c3ccc(C)cc3)coc21	79*
CCN(CC)c1ccc(/C=C2\C(=O)NC(=O)N(c3ccc(Br)c(C)c3)C2=O)cc1	-40
C=CCN1C(=O)/C(=C/c2ccc(-c3ccc(C(=O)O)cc3)o2)SC1=S	5
O=c1c(SCc2ccccc2)c(SCc2ccccc2)cnn1-c1ccccc1	4
SMILES	ROC1-CUL1 inh
Cc1ccc(NS(=O)(=O)c2ccc(NC(=O)c3ccc(Cl)cc3Cl)cc2)c(C)c1	5
Cc1ccccc1C(=O)NC(NC(C)(C)C)C(Cl)(Cl)Cl (configuration not stated)	-1
CCOc1ccc(CNCc2ccc(F)cc2)cc1	5
COc1ccc2c(c1)Cc1sc(NC(=O)c3cccc(Br)c3)nc1-2	-18
CC1(N2CCOCC2)C(=O)c2ccccc2C1=O	0
COC(=O)c1ccc2c(c1)C1C=CCC1C(c1ccc([N+](=O)[O-])cc1)N2 (configuration not stated)	2
CC1=NN(c2ccc(F)cc2)C(=O)C1C=Nc1cccc2ccccc12 (configuration not stated)	-8
Cc1cccc(C(=O)NCc2cccnc2N2CCCC(O)C2)n1 (configuration not stated)	3
CCc1c(OC(C)=O)c2ccccc2n(C)c1=O	8
COc1ccc(N2C(=O)c3cccnc3C2=O)cc1OC(C)=O	1
O=C1/C(=C\c2ccccc2)SC(=S)N1c1cccc(Cl)c1	-1
COc1ccc(OC)c(NC(=O)c2cc(C3CC3)nc3c2c(C)nn3-c2ccc(C)cc2)c1	10
COc1cc(CNC(C)(C)CO)cc(Br)c1OCc1ccccc1	3
COc1ccc(C2C3=C(CC(C)(C)CC3=O)N(c3ccccc3)C(=N)C2C(=O)c2ccc(C)cc2)cc1 (configuration not stated)	-1
O=c1c(Cl)nc(Cl)cn1-c1ccc(Cl)c(Cl)c1	32*
O=C1NC(=S)NC(=O)C1=Cc1c(OCc2ccc(Br)cc2)ccc2ccccc12	58*
Cc1ncc2c(c1CNC(=O)/C=C/c1ccccc1F)CCN(C(=O)CCCc1ccccc1)C2	2
O=C1c2ccccc2C(=O)c2c1nnn2Cc1ccc(F)cc1	13
O=C1NC(=S)NC(=O)C1=Cc1cc2c(cc1Cl)OCO2	3
CC(=O)OC1CC[C@](C)(C2CC[C@]3(C)C(C(C)CCCC(C)C)CCC3C2C(=O)O)C(=O)C1 (some centres not stated)	-1
CC(C)(CO)CNC(=O)CC1C(=O)NCCN1C1CCCC1 (configuration not stated)	1
CN=C1CC=C(Br)C=C(C(=O)/C=C/c2cccc(OC)c2)C1=O	44*
Cc1ccccc1Sc1ccc([N+](=O)[O-])cn1	1
O=C(Nc1cc(Cl)ncn1)NC1(C(F)(F)F)Oc2ccccc2O1	1
CC1=NN(c2ccccc2)C(=O)C1C=Nc1ccccc1-c1nnc(SCc2ccccc2)[nH]c1=O (configuration not stated)	37*
SMILES	ROC1-CUL1 inh
COc1cccc(CN2CCN(C(C)=O)CC2)c1OCC(O)CN1CCOCC1 (configuration not stated)	7
COc1ccc(Cl)cc1NC(=O)c1c(NCc2ccc(C)o2)sc2c1CCCCC2	26*
NS(=O)(=O)c1ccc(-c2ccc(/C=C3/C(=O)NN(c4cccc(F)c4)C3=O)o2)cc1	44*
Cn1c(=O)c(=O)n(C)c2cc(C(=O)NCc3ccccc3Cl)ccc21	-7
Cc1cc(C(=O)N2CCN(C3CCCCC3)CC2)cs1	10
COc1ccc(N2C(=O)CC(Sc3ccc(Cl)cc3)C2=O)c(OC)c1 (configuration not stated)	-4
CCOc1c(C=C(C#N)C#N)c2ccccc2n1CC	2
Cc1nsc2nc3c(F)c(F)c(N[C@@H](C)c4ccccc4)c(F)c3cc12	9
COc1cccc(N2CCN(C(=O)CCCn3c(=O)[nH]c4ccc(Br)cc4c3=O)CC2)c1	-12
O=C(CCSc1nnc(-c2ccncc2)o1)Nc1ccc(F)cc1	-2
CCOC(=O)C1=C(C)N=c2s/c(=C\c3cc(Cl)cc(Cl)c3O)c(=O)n2C1c1ccccc1Cl (configuration not stated)	-29
CCOc1cc(C(c2c(C)[nH][nH]c2=O)c2c(C)[nH][nH]c2=O)cc(Br)c1OCc1cccc2ccccc12	26*
Cc1ccc(N2NC(=O)/C(=C/c3ccc(-c4ccc(S(=O)(=O)Nc5nccs5)cc4)o3)C2=O)cc1Cl	99*
Cc1cccnc1CCNC(=O)c1ccc(C2CCCN2C(C)C)s1 (configuration not stated)	-1
CCCCC(=O)Nc1ccccc1NC(=O)C(C)C	-3
C/C=C/c1nc(SC)c(C#N)c(=O)[nH]1	62*
O=C1NN(c2ccc(F)cc2)C(=O)/C1=C\c1ccc(F)cc1	-1
CCN(CC)S(=O)(=O)c1cc(F)ccc1OC	-6
COc1cc(/C=C2/C(=O)N(c3cccc(Cl)c3)N=C2C)ccc1OC(=O)c1cccs1	-9
CC(=O)C1C(=O)c2cccc3c2N(CC3)C1=O (configuration not stated)	-4
CC1=CC2C(=O)CC(C)=NC2C=C1 (configuration not stated)	12
CCCCOc1ccc(C(=O)C2C(=O)C(=O)N(CCOC)C2c2ccc(CC)cc2)cc1C (configuration not stated)	41*
CCOC(=O)C1C(C)=NC(=S)C(C#N)=C1c1ccncc1 (configuration not stated)	11

Screening results from PubChem.
